About 79,000 compounds went through this panel and 15% of them were active in at least one assay; those are over-represented in the sample as a whole. The source made the active and inactive calls. No stated cut-off is given here; in the data, active means growth inhibition above about 70%; inactive means the rest.
How the values were obtained:
[1] = NCI Yeast Anticancer Drug Screen. Data for the rad50 strain (AID 155);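 further: 0% = growth of vehicle-only cultures of the same strain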; settings: S. cerevisiae rad50 strain growth inhibition, active compounds read high
Summary of the method: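 A DNA repair-deficient yeast mutant serves as the test organism; compound-induced growth inhibition is calculated against vehicle-treated cells.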

[2] = NCI Yeast Anticancer Drug Screen. Data for the mec2-1 strain (AID 157); settings: S. cerevisiae mec2-1 strain, active compounds read high
Summary of the method: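 Vehicle-treated cultures served as reference for growth inhibition of compound-exposed mec2-1 yeast.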

[3] = NCI Yeast Anticancer Drug Screen. Data for the sgs1 mgt1 strain (AID 161);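 further: 0% = growth of cultures given vehicle only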; settings: S. cerevisiae sgs1 mgt1 strain, active compounds read high
Summary of the method: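 Mutant yeast exposed to compound; growth scored against vehicle-only wells.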

[4] = NCI Yeast Anticancer Drug Screen. Data for the cln2 rad14 strain (AID 165);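 further: 0% = growth equal to vehicle treated cultures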; settings: S. cerevisiae cln2 rad14 strain, active compounds read high
Summary of the method: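 Each compound was tested on cln2 rad14 yeast. Inhibition of growth was calculated against vehicle-exposed controls.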

[5] = NCI Yeast Anticancer Drug Screen. Data for the bub3 strain (AID 167); settings: S. cerevisiae bub3 mutant strain, active compounds read high
Summary of the method: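 Inhibition values come from growth of compound-treated mutant yeast normalised to vehicle-treated controls.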

[6] = NCI Yeast Anticancer Drug Screen. Data for the mlh1 rad18 strain (AID 175); settings: S. cerevisiae mlh1 rad18 strain growth inhibition, active compounds read high
Summary of the method: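 Vehicle-treated cultures served as the reference for growth inhibition in a yeast strain carrying DNA damage repair alterations exposed to each compound.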

[7] = at 5.0 µM (retest, dose inferred, filed as 0.5)
[8] = at 50.0 µM (retest, dose inferred, filed as 5.0)

Measured: growth inhibition

Oc1cc(Br)ccc1/C=N/Nc1ccccn1
inactive: [1]; [7] -8% | [1]; [8] 46% | [1]; at 50.0 µM -38.4% | [2]; [7] -11% | [2]; [8] 60% | [2]; at 50.0 µM -13.6% | [3]; [7] -19% | [3]; [8] 6% | [3]; at 50.0 µM 15.6% | [4]; [7] -1% | [4]; [8] 53% | [4]; at 50.0 µM -21.8% | [5]; [7] 0% | [5]; [8] 46% | [5]; at 50.0 µM -3.4% | [6]; [7] -10% | [6]; [8] 27% | [6]; at 50.0 µM 1.05%

O=S(=O)(SCc1ccccc1)C(c1ccccc1)c1ccccc1
active: [1]; at 50.0 µM 89.7% | [2]; at 50.0 µM 98.6% | [3]; at 50.0 µM 98% | [4]; at 50.0 µM 95.5% | [5]; at 50.0 µM 99.1% | [6]; at 50.0 µM 98%
inactive: [1]; [7] 10% | [1]; [8] 6% | [2]; [7] 13% | [2]; [8] 6% | [3]; [7] 13% | [3]; [8] 31% | [4]; [7] 5% | [4]; [8] -17% | [5]; [7] 13% | [5]; [8] 39% | [6]; [7] 20% | [6]; [8] 18%

O=C1C=CC(=C(c2ccccc2)c2ccc(O)cc2)C=C1
inactive: [1]; [7] -5% | [1]; at 50.0 µM 31.3% | [2]; [7] -8% | [3]; [7] -5% | [3]; [8] -27% | [3]; at 50.0 µM 65.3% | [4]; [7] -7% | [4]; at 50.0 µM 27.6% | [5]; [7] -8% | [6]; [7] 2%
active: [1]; [8] 75% | [2]; [8] 72% | [2]; at 50.0 µM 80.3% | [4]; [8] 76% | [5]; [8] 92% | [5]; at 50.0 µM 92.2% | [6]; [8] 86% | [6]; at 50.0 µM 81%

N#Cc1c(-c2ccc(Cl)c(Cl)c2)c(-c2ccc(Cl)c(Cl)c2)nn(CC(=O)O)c1=O
active: [1]; [8] 98% | [2]; [8] 100% | [3]; [8] 98% | [4]; [8] 99% | [5]; [8] 99% | [6]; [8] 99%
inactive: [1]; [7] -2% | [1]; at 50.0 µM 38.1% | [2]; [7] -2% | [2]; at 50.0 µM 46.6% | [3]; [7] 2% | [3]; at 50.0 µM 50.7% | [4]; [7] -3% | [4]; at 50.0 µM 14.3% | [5]; [7] -3% | [5]; at 50.0 µM 34.2% | [6]; [7] 0% | [6]; at 50.0 µM 69.1%

NC(=S)N/N=C/c1ccc([N+](=O)[O-])o1
active: [6]; at 50.0 µM 75.3%
inactive: [1]; [7] 11% | [1]; [8] 27% | [1]; at 50.0 µM 66% | [2]; [7] 3% | [2]; [8] 14% | [2]; at 50.0 µM 43.7% | [3]; [7] 4% | [3]; [8] 24% | [3]; at 50.0 µM 65.2% | [4]; [7] -3% | [4]; [8] 2% | [4]; at 50.0 µM 13.7% | [5]; [7] 10% | [5]; [8] 45% | [5]; at 50.0 µM 24.2% | [6]; [7] 13% | [6]; [8] 43%

O=S(=O)(Nc1ccc(-c2ccc(Cl)cc2)cc1)c1ccccc1
active: [1]; [8] 97% | [1]; at 50.0 µM 92.5% | [2]; [8] 99% | [2]; at 50.0 µM 93.2% | [3]; [7] 75% | [3]; at 50.0 µM 97.8% | [4]; [8] 90% | [4]; at 50.0 µM 92.3% | [5]; [8] 98% | [5]; at 50.0 µM 95.8% | [6]; [7] 95% | [6]; [8] 98% | [6]; at 50.0 µM 95%
inactive: [1]; [7] 68% | [2]; [7] 58% | [3]; [8] -21% | [4]; [7] 19% | [5]; [7] 38%

CSC(SC)=C1C(=O)NC(Cc2ccccc2)C1=O (configuration not stated)
inactive: [1]; [7] 6% | [1]; [8] 50% | [2]; [7] 1% | [2]; [8] 35% | [2]; at 50.0 µM 36.1% | [3]; [7] 0% | [3]; [8] 66% | [4]; [7] 2% | [4]; [8] 24% | [4]; at 50.0 µM 37.5% | [5]; [7] 1% | [5]; [8] 34% | [5]; at 50.0 µM 50.3% | [6]; [7] 5% | [6]; [8] 68%
active: [1]; at 50.0 µM 80.1% | [3]; at 50.0 µM 71.8% | [6]; at 50.0 µM 83%

CCC(c1ccc(O)cc1)C(CC)c1ccc(O)c(CN(C)C)c1 (configuration not stated)
active: [1]; [8] 76% | [2]; [8] 74% | [3]; [8] 98% | [3]; at 50.0 µM 74.2% | [4]; [8] 83% | [5]; [8] 83% | [6]; [8] 96%
inactive: [1]; [7] 1% | [1]; at 50.0 µM 66.8% | [2]; [7] 0% | [2]; at 50.0 µM 45.5% | [3]; [7] -6% | [4]; [7] -3% | [4]; at 50.0 µM 42.6% | [5]; [7] -1% | [5]; at 50.0 µM 36.5% | [6]; [7] 2% | [6]; at 50.0 µM 65.3%

CC[C@@H]1O[C@@H]([C@@H]2CC[C@](O)([C@]3(C)CC[C@@H]([C@@H](C)[C@@]4(O)CC[C@H](C)[C@@H](C[C@@]5(O)O[C@@H]([C@@H](C)[C@H](O)C[C@H]6CC[C@H](C)[C@@H]([C@@H](C)C(=O)O)O6)CC[C@@H]5C)O4)O3)O2)CC[C@@]1(C)O
active: [1]; [8] 90% | [1]; at 50.0 µM 88.4% | [2]; [8] 94% | [2]; at 50.0 µM 90.2% | [3]; [8] 92% | [3]; at 50.0 µM 89.2% | [4]; [8] 92% | [4]; at 50.0 µM 88.2% | [5]; [8] 93% | [5]; at 50.0 µM 87.2% | [6]; [8] 93% | [6]; at 50.0 µM 87.7%
inactive: [1]; [7] 10% | [2]; [7] 34% | [3]; [7] -9% | [4]; [7] 58% | [5]; [7] -14% | [6]; [7] -18%

Reference: PubChem BioAssay (NCI)
